Measurements taken from PubChem BioAssay (Tox21).
Several values for one entry are separate records, joined by “and”; a condition that tells them apart may be missing. Identical values can stand only once. Records with an inconclusive call do not appear. Where a call stands in place of a potency, no number is given. The source holds several records for some structures; these can differ, active in one and inactive in another. Activity calls are given as the source filed them. Calls follow the shape of the dose curve; as a rule, active = well fitted inhibition curve with a large enough effect in the repeat runs; inconclusive = weak or mixed curves; inactive = no such curve, though single readings can be large or run the other way.

target: Cytochrome P450 1A2 (Homo sapiens) (UniProt P05177); assay: Cytochrome P450 Family 1 Subfamily A Member 2 (CYP1A2) small molecule antagonists: luciferase reporter qHTS assay (AID 1671199); settings: P450-Glo CYP1A2 enzyme, luciferin luminescence, 1 h; series mostly up to 115 µM; also: nearly all actives have a fitted effect of over 50% in size
From the text: National Center for Advancing Translational Sciences [NCATS]
U.S. Environmental Protection Agency [EPA]
National Institutes of Environmental Health Sciences [NIEHS]
National Toxicology Program [NTP]
U.S. Food and Drug Administration [FDA]
Cytochrome P450 (CYP) enzymes are membrane-bound hemeproteins that play a key role in metabolism of drugs and xenobiotics. Evaluation of the effect of chemicals on CYP isozymes is useful to minimize the adverse drug reactions and toxicities in drug development process. Tox21 chemicals were tested for their effect on CYP enzyme activities by using P450-Glo (TM) screening systems (Promega Corporation, Madison, WI). These systems provide a luminescent method containing proluciferin substrates and are converted to luciferin products by CYP isozymes. The luciferin products formed are detected with a luciferin detection reagent, and the amount of light produced is proportional to CYP activity. P450-Glo (TM) CYP1A2 screening system (Catalog. No. V9770) was used to detect the compounds that interfere in CYP1A2 activity. The positive control compound used for CYP1A2 assay is furafylline (Sigma-Aldrich, St. Louis, MO).
Tox21 Assay Protocol Summary:
Two ul of enzyme-substrate mix was dispensed into medium binding white/solid 1536-well plates (Greiner Bio-One North America Inc., Monroe, NC) using a BioRaptr Flying Reagent Dispenser (FRD, Beckman Coulter, Brea, CA). Compounds dissolved in DMSO and positive control (furafyllline) were transferred to the assay plates at 23 nl using a Pintool station (Wako, San Diego, CA). The assay plates were incubated at room temperature for 10 min. Then 2 ul of NADPH regeneration solution was added to each well of the assay plates using an FRD and incubated at room temperature for 1 h. The reaction was stopped by adding 4 ul of detection reagent using an FRD and after 20 min incubation at room temperature the luminescence signal was measured using a ViewLux plate reader (Perkin Elmer, Shelton, CT). Data were expressed as relative luminescence units.
Potency is read from the fitted curve at half-maximal effect.

Sequence of Cytochrome P450 1A2 (Homo sapiens) (P05177 whole entry, looked up): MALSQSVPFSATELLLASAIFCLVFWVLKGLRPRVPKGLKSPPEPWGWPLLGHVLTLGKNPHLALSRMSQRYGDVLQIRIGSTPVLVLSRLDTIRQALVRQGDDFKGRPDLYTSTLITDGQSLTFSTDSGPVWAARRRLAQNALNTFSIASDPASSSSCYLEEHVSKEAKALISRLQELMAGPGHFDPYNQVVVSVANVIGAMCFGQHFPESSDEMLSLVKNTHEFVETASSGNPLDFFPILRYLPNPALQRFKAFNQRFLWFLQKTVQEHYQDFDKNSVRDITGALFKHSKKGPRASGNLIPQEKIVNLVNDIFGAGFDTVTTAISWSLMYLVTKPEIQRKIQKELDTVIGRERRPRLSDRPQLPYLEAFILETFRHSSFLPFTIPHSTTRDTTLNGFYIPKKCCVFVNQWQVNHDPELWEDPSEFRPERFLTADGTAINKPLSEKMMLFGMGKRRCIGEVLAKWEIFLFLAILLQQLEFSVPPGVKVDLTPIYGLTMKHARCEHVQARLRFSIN

Row | SMILES | Potency
1 | O=C(O)c1ccc2c(c1)C(=O)OC2=O | inactive
2 | CCCCCOC(C)=O | inactive
3 | C#C[C@]1(O)CC[C@H]2[C@@H]3CCC4=CC(=O)CC[C@@H]4[C@H]3CC[C@@]21C | inactive
4 | CCOC(=O)NNc1nncc2ccccc12 | 20 µM (active)
5 | OCC(CO)(CBr)CBr | 40.4 µM (active) and inactive
6 | O=C(Oc1ccccc1)c1ccccc1 | 31.7 µM (active)
7 | Cc1ccc(N(C)C)cc1 | inactive
8 | CCCCCCCCCCCCc1ccccc1 | inactive
9 | CCCCCC1=CCCC1=O | inactive
10 | CC(=O)CC(=O)Nc1ccccc1C | 39.9 µM (active)
11 | CCCCC(CC)COC(=O)C(C#N)=C(c1ccccc1)c1ccccc1 (stereo not given) | 31.7 µM (active)
12 | CC(C)(C)[C@@H](O)[C@@H](Cc1ccc(Cl)cc1)n1cncn1 | inactive
13 | O=[N+]([O-])c1ccc(/C=C/c2ccc([N+](=O)[O-])cc2S(=O)(=O)O)c(S(=O)(=O)O)c1 | inactive
14 | CCN(CC)c1ccc(C(=O)c2ccccc2C(=O)O)c(O)c1 | inactive
15 | Cc1cc(C)c(C)cc1C | inactive
16 | CC[C@H](C)C(=O)O[C@H]1C[C@@H](C)C=C2C=C[C@H](C)[C@H](CC[C@@H]3C[C@@H](O)CC(=O)O3)[C@H]21 | inactive
17 | Fc1ccc(Br)cc1 | 40.3 µM (active) and inactive
18 | CC(c1cc2ccccc2s1)N(O)C(N)=O (stereo not given) | 8.94 µM (active) and 11.5 µM (active)
19 | CC1=CCC2CC1C2(C)C (stereo not given) | inactive
20 | CC(=O)c1ccccc1 | 32.9 µM (active)

Row | SMILES | Potency
21 | CCC(O)OCCCOC (stereo not given) | inactive
22 | CC1=C(C)S(=O)(=O)CCS1(=O)=O | inactive
23 | O=C(OCCOCCOC(=O)c1ccccc1)c1ccccc1 | 5.01 µM (active) and 8.94 µM (active)
24 | O=S1(=O)CC=CC1 | inactive
25 | C[Si](O[Si](C)(C)C)O[Si](C)(C)C | inactive
26 | CCCCOC(=O)COc1ccc(Cl)cc1Cl | 40.4 µM (active) and 39.9 µM (active)
27 | CCCCCC/C(C=O)=C\c1ccccc1 | 22.7 µM (active) and 8.94 µM (active)
28 | CC(C)CC(=O)CC(C)C | inactive
29 | COc1ccc(Nc2ccccc2)c(C)c1 | inactive and 11.2 µM (active)
30 | CCCCN(CCCC)CCCC | 35.5 µM (active) and inactive
31 | O=c1[nH]c(=O)n([C@H]2CCCO2)cc1F | inactive
32 | Cc1occc(=O)c1O | inactive
33 | c1ccc(OCCOc2ccccc2)cc1 | 15.9 µM (active) and 20 µM (active)
34 | Cc1cccnc1 | inactive
35 | CN(C)CCC(c1ccccc1)c1ccccn1 (stereo not given) | 40 µM (active) and inactive
36 | O=C(O)c1cc(O)c(O)c(O)c1 | inactive
37 | CCCCCC(N)=O | inactive
38 | Nc1ccccc1[N+](=O)[O-] | 35.9 µM (active)
39 | Cc1ccc2oc(=O)ccc2c1 | 32.6 µM (active) and 31.7 µM (active)
40 | C[C@H]1C[C@@H]2[C@H]([C@@H](O)C[C@@]3(C)[C@H]2CC[C@]3(O)C(=O)CO)[C@@]2(C)C=CC(=O)C=C12 | inactive
